16 compounds from PubChem BioAssay (NCATS) can be followed below.

A number with no mark means an inactive call. Calls follow the shape of the dose curve; as a rule, active = well fitted activation curve with a large enough effect; inconclusive = small, poorly fitted or top-dose-only effect; inactive = flat fitted curve, though single readings scatter.

A short description of this assay: Confirmation and Secondary Assay for Modulators of Hemoglobin Beta Chain Splicing at IVS2 705 locus (AID 930). Also: % of control where 0% means no effect. The conditions noted are these: HeLa EGFP-705 splicing reporter, GFP fluorescence, 48 h; series mostly up to 46.1 µM; activation: at the top concentration. The gist of the method: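 Fluorescence gain (488 nm laser, 500-520 nm PMT) reflects restored correct splicing of a mutant IVS2-705 intron inside EGFP in stably transfected HeLa cells after 2-day compound treatment.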
Turning to `NCC1O[C@H](O[C@@H]2C(O)[C@H](O[C@H]3OC(CO)C(O)C(N)C3O)[C@@H](N)C[C@H]2N)[C@@H](N)CC1O` (stereo partly specified), the “activation” value is 1.14%.

`CS(C)(=O)=O`: the “activation” value was 1.04%. The value for `COc1ccc(-c2c(O)c3c(OC)c4c(cc3oc2=O)OC(C)(C)CC4)cc1` was -0.452% [at 38.3 µM]; that for `COc1ccc2c3c1OC1CC(O)C=C[C@@]31CCN(C)C2` (stereo partly specified) was 0.415%; that for `COc1cc(C2c3cc4c(cc3C(OC3OC5COC(C)O[C@@H]5C(O)C3O)C3COC(=O)C23)OCO4)cc(OC)c1O` (stereo partly specified) was -0.637%.

Turning to `CNC1C(O)C2OC3OC(C)CC(=O)[C@@]3(O)O[C@H]2[C@H](NC)C1O` (stereo partly specified), the “activation” value is 1.03%.

Consider `COC1=CC(=O)C=C(OC)C1=O`, for which the “activation” value is 2.54%.

On to `CNCC(O)c1cccc(O)c1` (stereo unspecified), for which the “activation” value was -1.72%. As for `CNC1C(O)C(O[C@H]2C(O)[C@@H](OC3OC(CN)=CCC3N)[C@H](N)C[C@@H]2N)OC[C@]1(C)O` (stereo partly specified), the figure is 0.364%; as for `COC(=O)CC1[C@@]2(C)C[C@@]34OC5(C)OC6(CC[C@@]7(C)C(c8ccoc8)OC(=O)C(C(C)=O)C7[C@]6(O5)C(O)[C@@]3(O)C2O)[C@]14C` (stereo partly specified), 0.532% [at 38.3 µM]; as for `NC(N)=Nc1nc(CSCC/C(N)=N\S(N)(=O)=O)cs1`, 0.979%. On to `CCCN1CC(CSC)C[C@H]2c3cccc4[nH]cc(c34)C[C@H]21` (stereo partly specified), for which the “activation” value was 0.913%. With `C[C@]12CCC(=O)C=C1CCC1C2C(O)C[C@]2(C)C1CC[C@]2(O)C(=O)COC(=O)CCC(=O)O` (stereo partly specified), the “activation” value was 1.54%.

Turning to `Oc1ccc2c(c1)OCC1c3cc4c(cc3OC21)OCO4` (stereo unspecified), the “activation” value is 1.33%.

`CC1C(NC(=O)/C(=N/OC(C)(C)C(=O)O)c2csc(N)n2)C(=O)N1S(=O)(=O)O` (stereo unspecified): the “activation” value is 2.12%. The value for `Cc1nnc(SCC2=C(C(=O)O)N3C(=O)C(NC(=O)Cn4cnnn4)[C@@H]3SC2)s1` (stereo partly specified) was 6.87%.
